Drawing on PubChem BioAssay (NCI), this text covers growth for nine compounds.

Test systems include NCI-H23 lung; NCI-H226 lung; HOP-62 NSCLC; NCI-H460 lung; HOP-92 NSCLC; NCI-H522 lung; A549/ATCC NSCLC; 786-0 renal; COLO 205 colon; DU-145 prostate; K-562 leukemia; MALME-3M melanoma; MDA-MB-231 breast; RXF 393 renal; SF-268 CNS; SF-295 CNS; SF-539 CNS; UACC-257 melanoma; M14 melanoma.
What all share (test): NCI-60 one-dose screen, 48 h (100 = growth as untreated, 0 = no growth, -100 = all killed)
Conditions in all cases: 10 µM

Compounds without any hit were thinned out: in the full panel of roughly 83,000, 20% have a hit.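 Each cell line was grown in a 96-well plate and treated with one concentration of compound for 48 hours. Values below 10 were considered active.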 Values without a mark were called inactive. Calls of active or inactive are those of the source.

Take `O=C(Nc1nc(-c2ccccc2)nc2c1sc(=S)n2-c1ccccc1)C(F)(F)F`: the growth in the assay with NCI-H23 lung is 89.9%; in the assay on NCI-H226 lung it was 90.3%; in the assay on HOP-62 NSCLC, 101%; in the assay on NCI-H460 lung it was 99.3%; in the assay with HOP-92 NSCLC, 81.4%; in the assay on NCI-H522 lung it was 86.6%. For the same compound, the growth is 74.9% with A549/ATCC NSCLC; 98.9% in the assay on 786-0 renal; 115% in the assay with COLO 205 colon; 99.6% in the assay on DU-145 prostate; 79.4% in the assay on K-562 leukemia; 124% with MALME-3M melanoma. For the same compound, the growth with MDA-MB-231 breast was 89.7%; in the assay with RXF 393 renal, 98%; with SF-268 CNS, 98.4%; with SF-295 CNS, 88.4%; with SF-539 CNS, 96.5%; with UACC-257 melanoma, 82.9%. Moreover, the growth with M14 melanoma is 101%.

Consider `C/C=C/C1=CN2C(=O)c3cc(OC4OC(C)C(NC)C(C)(O)C4O)c(C)c(O)c3N=C[C@@H]2C1` (stereo partly specified), for which the growth is -43.7% (active) in the assay with NCI-H23 lung; 3.31% (active) with NCI-H226 lung; -7% (active) with HOP-62 NSCLC; -13.8% (active) in the assay on NCI-H460 lung; -17.8% (active) with HOP-92 NSCLC; -28.5% (active) with NCI-H522 lung. The growth in the assay on A549/ATCC NSCLC was 5.24% (active); in the assay on 786-0 renal it was -25% (active); with COLO 205 colon, -49.2% (active); with DU-145 prostate it was -12.7% (active); in the assay with K-562 leukemia it was 4.18% (active); in the assay with MALME-3M melanoma it was -51.9% (active). The growth in the assay on MDA-MB-231 breast was -10.1% (active); with RXF 393 renal, -40.5% (active); with SF-268 CNS, -35.5% (active); in the assay with SF-295 CNS it was -25% (active); in the assay on SF-539 CNS, -46.1% (active); with UACC-257 melanoma, -6.48% (active). In addition, the growth in the assay on M14 melanoma was -63.2% (active).

Regarding `CC(C)c1cc(N=O)cc(C(C)C)c1O`, the growth in the assay on NCI-H23 lung is 95.2%; in the assay on NCI-H226 lung, 102%; in the assay on HOP-62 NSCLC it was 101%; in the assay on NCI-H460 lung, 103%; in the assay with HOP-92 NSCLC, 108%; with NCI-H522 lung, 97.7%. Moreover, the growth with A549/ATCC NSCLC is 97%; with 786-0 renal, 104%; in the assay with COLO 205 colon, 112%; in the assay with DU-145 prostate, 119%; in the assay with K-562 leukemia, 106%; with MALME-3M melanoma it was 110%. Besides, the growth with MDA-MB-231 breast is 99.3%; with RXF 393 renal it was 110%; in the assay with SF-268 CNS it was 104%; in the assay on SF-295 CNS, 102%; with SF-539 CNS it was 109%; in the assay with UACC-257 melanoma it was 94.8%. In the assay with M14 melanoma, the growth is 123%.

Take `CS(=O)(=O)c1nccc(-c2c(-c3ccc(OCCc4ccccc4)cc3)nc3sccn23)n1`: the growth in the assay on NCI-H23 lung was 91.8%; with NCI-H226 lung, 44.8%; in the assay on HOP-62 NSCLC it was 104%; in the assay with NCI-H460 lung, 101%; with HOP-92 NSCLC, 75.8%; in the assay with NCI-H522 lung it was 94%. The growth with A549/ATCC NSCLC was 101%; with 786-0 renal, 99.3%; with COLO 205 colon it was 115%; with DU-145 prostate, 94%; in the assay with K-562 leukemia, 100%; with MALME-3M melanoma it was 103%. The growth is 85.2% with MDA-MB-231 breast; 92.5% in the assay on RXF 393 renal; 104% in the assay on SF-268 CNS; 108% in the assay on SF-295 CNS; 85.5% in the assay with SF-539 CNS; 103% in the assay with UACC-257 melanoma. Also, the growth with M14 melanoma is 94.6%.

Take `OCC1OC(n2ccc3c(NO)ncnc32)C(O)C1O` (stereo unspecified): the growth is -56.3% (active) with NCI-H23 lung; -10.3% (active) with NCI-H226 lung; -21.6% (active) in the assay with HOP-62 NSCLC; -27.7% (active) with NCI-H460 lung; -16.3% (active) in the assay on HOP-92 NSCLC; -30.1% (active) with NCI-H522 lung. The growth with A549/ATCC NSCLC was -10.9% (active); with 786-0 renal, -7.13% (active); with COLO 205 colon, -91.1% (active); with DU-145 prostate it was -16.6% (active); in the assay on K-562 leukemia it was -11.4% (active); with MALME-3M melanoma, -69.2% (active). For the same compound, the growth is -20% (active) in the assay with MDA-MB-231 breast; -32.7% (active) in the assay with RXF 393 renal; -14.3% (active) in the assay on SF-268 CNS; -15.4% (active) with SF-295 CNS; -44% (active) with SF-539 CNS; -57.3% (active) in the assay on UACC-257 melanoma. In the assay with M14 melanoma, the growth is -89.7% (active).

With `NS(=O)(=O)Oc1ccc2c(ccn2C(=O)C23CC4CC(CC(C4)C2)C3)c1`, the growth was 97% in the assay on NCI-H23 lung; 93.4% with NCI-H226 lung; 111% in the assay on HOP-62 NSCLC; 104% in the assay with NCI-H460 lung; 122% in the assay with HOP-92 NSCLC; 94.9% in the assay on NCI-H522 lung. Moreover, the growth in the assay with A549/ATCC NSCLC is 101%; in the assay with 786-0 renal it was 110%; in the assay on COLO 205 colon it was 114%; with DU-145 prostate, 116%; with K-562 leukemia it was 101%; with MALME-3M melanoma it was 115%. The growth in the assay on MDA-MB-231 breast is 102%; in the assay with RXF 393 renal it was 115%; in the assay with SF-268 CNS, 111%; with SF-295 CNS it was 97.8%; with SF-539 CNS, 103%; in the assay on UACC-257 melanoma, 102%. Also, the growth in the assay with M14 melanoma is 112%.

As to `COc1cc(/C=C/c2cc(/C=C/c3ccc(O)c(OC)c3)n(C(=O)Nc3ccc(C)cc3)n2)ccc1O`, the growth was -10.4% (active) in the assay with NCI-H23 lung; -0.891% (active) in the assay with NCI-H226 lung; 11.6% in the assay with HOP-62 NSCLC; 10.1% in the assay with NCI-H460 lung; -15.4% (active) in the assay on HOP-92 NSCLC; -19.3% (active) in the assay on NCI-H522 lung. In addition, the growth is 4.71% (active) in the assay with A549/ATCC NSCLC; -1.18% (active) in the assay with 786-0 renal; -25.8% (active) in the assay on COLO 205 colon; 2.02% (active) in the assay on DU-145 prostate; 2.29% (active) with K-562 leukemia; 17.3% with MALME-3M melanoma. Also, the growth in the assay on MDA-MB-231 breast was 19.9%; with RXF 393 renal it was -47.5% (active); in the assay with SF-268 CNS it was -11.5% (active); with SF-295 CNS, 0.531% (active); with SF-539 CNS it was 5.95% (active); with UACC-257 melanoma, 4.8% (active). Moreover, in the assay on M14 melanoma, the growth is 2.3% (active).

For the compound `COc1ccc(C(=O)N/N=C/c2cc(C(F)(F)F)ccc2Cl)cc1`, the growth in the assay with NCI-H23 lung was 81.3%; in the assay on NCI-H226 lung, 82.3%; in the assay with HOP-62 NSCLC, 107%; in the assay with NCI-H460 lung, 99.8%; with HOP-92 NSCLC, 90.2%; in the assay with NCI-H522 lung, 82.1%. The growth is 97.4% in the assay on A549/ATCC NSCLC; 104% in the assay on 786-0 renal; 104% in the assay with COLO 205 colon; 105% in the assay on DU-145 prostate; 95.4% in the assay with K-562 leukemia; 111% with MALME-3M melanoma. The growth was 89.4% in the assay with MDA-MB-231 breast; 74.9% in the assay with RXF 393 renal; 112% in the assay on SF-268 CNS; 78.2% in the assay on SF-295 CNS; 104% with SF-539 CNS; 105% in the assay on UACC-257 melanoma. For the same compound, the growth in the assay with M14 melanoma is 104%.

Take `O=C(CCn1cnc2c(cc(-c3ccccc3)n2-c2ccccc2)c1=O)Nc1ccc(F)cc1`: the growth with NCI-H23 lung was 76.1%; in the assay on NCI-H226 lung, 106%; in the assay on HOP-62 NSCLC it was 13%; in the assay with NCI-H460 lung, 80.4%; in the assay with HOP-92 NSCLC it was 34.2%; in the assay with NCI-H522 lung, 55%. For the same compound, the growth with A549/ATCC NSCLC is 70.9%; with 786-0 renal, 62.7%; in the assay on COLO 205 colon, 103%; in the assay with DU-145 prostate it was 85.9%; in the assay on K-562 leukemia, 67.3%; in the assay with MALME-3M melanoma, 51.4%. In addition, the growth in the assay on MDA-MB-231 breast was 68.7%; in the assay on RXF 393 renal, 1.78% (active); with SF-268 CNS, 70%; with SF-295 CNS, 77.8%; in the assay with SF-539 CNS it was 76.2%; in the assay on UACC-257 melanoma, 86.2%. Moreover, the growth in the assay on M14 melanoma is 73.4%.
